Assay [1] can be described thus: inhibitors of TNFa-induced NFkB p65 translocation, primary screen, imaging, HUVEC, MLSMR starter and 10KST1 sets (AID 438;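 active = inhibition above 20% together with a positive visual image hit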;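 also: compound added about 3h40 before a 20 min TNFalpha stimulation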;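 as to inhibition: signal is the nuclear over cytoplasmic p65 intensity ratio per well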). Conditions: HUVEC TNFa-induced p65 nuclear translocation; cell count: measured here: nuclei count (cytotoxicity indicator), at 2.08 µM; inhibition: at 2 µM, stronger effect = higher value, 0% TNFa-plus-vehicle, 100% no-TNFa wells.
Assay [2] is described as follows: inhibitors of mutant huntingtin aggregation, primary screen, imaging, exon1htt(103Q)mCFP cells, high-content imaging (AID 483;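 active = visual image review flags a hit and inhibition of aggregation exceeds 20%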;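 also: compound exposure lasted 3 days before fixation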;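 as to nuclei count: percent of the per-plate median nuclei count of sample wells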). Conditions: exon1htt(103Q)mCFP cell line, aggregate imaging, at 2 µM; inhibition of aggregation: stronger effect = higher value; nuclei count: measured here: cell count, toxicity.
The nature of assay [3]: inhibitors of E-selectin induction by TNFa, primary screen, imaging, HUVEC, immunofluorescence, MLSMR starter and 10KST1 sets (AID 487;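 active = visually confirmed hit in the image check and inhibition above 20%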;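 as to inhibition: signal is fraction of cell area covered by stained E-selectin grains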;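 as to nuclei count: 100% = median nuclei count of all wells on the same plate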). To be noted: HUVEC TNFalpha-induced E-selectin immunofluorescence imaging, at 2 µM; inhibition: stronger effect = higher value; nuclei count: measured here: cell number, toxicity.
The target of assay [4] is Voltage-gated potassium channel subunit beta-2 (Rattus norvegicus) (UniProt P62483). Description: KvBeta enzyme negative modulators, primary screen, biochemical, NADPH fluorescence (AID 622;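 active = fluorescence slope higher than the sample average by over 3 SD, cut at about -0.22 in these data, passing the limit was not always enough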;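 also: slope of raw intensity against log time taken from 70 to 1610 s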). Conditions: recombinant KvBeta, 4-cyanobenzaldehyde reduction, at 10 µM, stronger effect = higher value.
Chain of Voltage-gated potassium channel subunit beta-2 (Rattus norvegicus) (P62483 whole entry, looked up): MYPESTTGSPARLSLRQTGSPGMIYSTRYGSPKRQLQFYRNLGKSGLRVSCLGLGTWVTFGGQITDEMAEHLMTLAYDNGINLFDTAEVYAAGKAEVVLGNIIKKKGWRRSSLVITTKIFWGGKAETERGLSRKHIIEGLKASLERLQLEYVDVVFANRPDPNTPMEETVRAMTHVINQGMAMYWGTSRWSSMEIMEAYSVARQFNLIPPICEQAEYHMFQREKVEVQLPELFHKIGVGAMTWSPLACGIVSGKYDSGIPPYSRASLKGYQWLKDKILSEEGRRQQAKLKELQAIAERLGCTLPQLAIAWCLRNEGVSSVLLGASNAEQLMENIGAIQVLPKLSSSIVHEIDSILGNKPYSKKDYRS
The target is the same in assay [5]. Description: KvBeta positive modulators, primary screen, biochemical, NADPH fluorescence (AID 623;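 active = NADPH fluorescence slope more negative than the mean of all samples by about 3 SD, 99.7% confidence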;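 also: fluorescence intensity change per second fitted from 20 to 320 s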). To be noted: Recombinant KvBeta, NADPH fluorescence decrease slope, 10 min; at 10 µM; stronger effect = lower value.
Assay [6] concerns the target Alpha-2C adrenergic receptor (Homo sapiens) (UniProt P18825). The experiment in a line: modulators of alpha2C/GIRK thallium flux, primary screen, cell-based, HEK293 alpha2C/GIRK1/2 (AID 624).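 Also: slope of fluorescence ratio to pre-addition baseline per second over 15 to 24 s.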 To be noted: thallium flux BTC fluorescence, at 10 µM, actives lie on both sides.
A short description of assay [7]: inhibitors of Sendai virus-induced IRF3 signaling, primary screen, TLR/RLR signaling modifier project, cell-based, Sendai virus stimulus, luciferase, 10K MLSCN set (AID 602276;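 active = inhibition at or above 50% at 10 µM; inactive = inhibition below 50%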;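 also: firefly luciferase from ISG56 promoter only with Renilla not read in this screen; 0% = Sendai virus plus DMSO and 100% = medium plus DMSO without virus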). Conditions: HEK293 RL24 IRF3 luciferase reporter, at 10 µM, stronger effect = higher value.
The nature of assay [8]: inhibitors of poly I:C-induced TLR3 signaling, primary screen, cell-based, poly I:C stimulus, luciferase, 10K MLSCN set (AID 602277;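 active = inhibition of the reporter signal at or above 50%; inactive = inhibition below 50%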). To be noted: HEK293-TLR3 RL24 IRF3 luciferase reporter, at 10 µM, stronger effect = higher value.

Here are results for 14 compounds from PubChem BioAssay.

Activity calls are given as the source filed them.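 The calls were made as follows, unless noted: active = fluorescence slope after compound addition differing from the mean of all screened samples at 99.7% confidence, in either direction; inactive = the rest.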

Chain of Alpha-2C adrenergic receptor (Homo sapiens) (P18825 whole entry, looked up): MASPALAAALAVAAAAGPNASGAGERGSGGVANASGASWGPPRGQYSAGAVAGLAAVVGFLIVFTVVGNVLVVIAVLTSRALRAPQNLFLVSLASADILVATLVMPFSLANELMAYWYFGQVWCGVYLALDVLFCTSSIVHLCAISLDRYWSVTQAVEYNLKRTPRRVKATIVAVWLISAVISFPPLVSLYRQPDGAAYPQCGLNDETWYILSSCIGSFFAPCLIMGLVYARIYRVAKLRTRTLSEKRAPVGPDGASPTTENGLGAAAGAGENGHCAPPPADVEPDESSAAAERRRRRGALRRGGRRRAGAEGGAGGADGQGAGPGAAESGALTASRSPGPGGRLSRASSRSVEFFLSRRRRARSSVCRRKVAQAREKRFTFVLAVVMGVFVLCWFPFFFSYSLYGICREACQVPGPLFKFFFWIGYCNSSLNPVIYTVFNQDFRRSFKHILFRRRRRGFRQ

On to `CCCNc1nc(N2CCOCC2)nc(N2CCOCC2)n1`, for which the cell count in assay [1] was determined as 193. The inhibition in assay [1] was -17.4% (inactive); in assay [3], 3.6% (inactive); in assay [7] it was -9.95% (inactive); in assay [8], 18.9% (inactive). Also, in assay [2], the inhibition of aggregation is 23.8% (inactive). The nuclei count in assay [2] stood at 92.2%; in assay [3], 91.7%. Besides, the fluorescence slope in assay [4] is -0.498 (inactive). For the same compound, in assay [5], the NADPH fluorescence slope was -2.3e-05 (inactive). Besides, in assay [6], the slope is 0.00617 (inactive).
With `CCN(C(=O)c1cc(Cl)ccc1OC)c1ccccc1`, the cell count in assay [1] is 354. The inhibition is 5.3% (inactive) in assay [1], -7.9% (inactive) in assay [3], 14.3% (inactive) in assay [7] and 48.8% (inactive) in assay [8]. In assay [2], the inhibition of aggregation is -20.6% (inactive). The nuclei count in assay [2] was determined as 100%; in assay [3], 118%. The fluorescence slope in assay [4] is -0.447 (inactive). Besides, the NADPH fluorescence slope in assay [5] is -4.1e-05 (inactive). For the same compound, in assay [6], the slope is 0.00295 (inactive).
Consider `CC1CCc2nn(CC(=O)Nc3ccc(F)cc3F)cc2C1` (centres undefined), for which, in assay [1], the cell count was determined as 644. In addition, the inhibition in assay [1] is -2.3% (inactive); in assay [3] it was -2.5% (inactive); in assay [7] it was -5.03% (inactive); in assay [8], 21.4% (inactive). For the same compound, the inhibition of aggregation in assay [2] was -37.3% (inactive). For the same compound, the nuclei count in assay [2] came to 41.3%; in assay [3], 111%. In addition, the fluorescence slope in assay [4] is -0.543 (inactive). Further, in assay [5], the NADPH fluorescence slope was 1.3e-05 (inactive). For the same compound, the slope in assay [6] is 0.00669 (inactive).
On to `COc1ccc(CNc2ccc(C(=O)O)cc2)cc1`, for which the cell count in assay [1] was 511. Besides, the inhibition in assay [1] is -28.3% (inactive); in assay [3], -61% (inactive); in assay [7] it was -4.3% (inactive); in assay [8], -15.8% (inactive). In addition, in assay [2], the inhibition of aggregation is -17.2% (inactive). The nuclei count in assay [2] turned out to be 116%; in assay [3], 107%. In addition, the fluorescence slope in assay [4] was -0.513 (inactive). Also, the NADPH fluorescence slope in assay [5] is -3.9e-05 (inactive). For the same compound, the slope in assay [6] was 0.00575 (inactive).
With `Cc1ccc(/C=c2\sc3nc(-c4ccccc4Br)nn3c2=O)o1`, in assay [1], the cell count turned out to be 277. The inhibition in assay [1] was -5% (inactive); in assay [3], -9.5% (inactive); in assay [7], 12.3% (inactive); in assay [8], 18.9% (inactive). In assay [2], the inhibition of aggregation is 39.3% (active). Further, the nuclei count in assay [2] amounted to 92.3%; in assay [3], 94.1%. Besides, the fluorescence slope in assay [4] was -0.577 (inactive). Besides, the NADPH fluorescence slope in assay [5] was -5.1e-05 (inactive). Besides, in assay [6], the slope is 0.00296 (inactive).
`Cc1cccc(C(=O)N2CCC(n3nnc4cc(F)ccc43)CC2)c1`: the cell count in assay [1] is 695. Besides, the inhibition in assay [1] is -12.5% (inactive); in assay [3], 13.4% (inactive); in assay [7], 5.99% (inactive); in assay [8] it was 6.27% (inactive). The inhibition of aggregation in assay [2] is -26.4% (inactive). In addition, the nuclei count in assay [2] is 101%; in assay [3], 106%. In addition, in assay [4], the fluorescence slope is -0.325 (inactive). Further, the NADPH fluorescence slope in assay [5] is -2e-05 (inactive). In addition, the slope in assay [6] is 0.0067 (inactive).
For the compound `CCOC(=O)C(CC)Sc1nc2c(c(=O)[nH]c(=O)n2C)n1C/C=C(/C)Cl` (centres undefined), the cell count in assay [1] was 775. Further, the inhibition in assay [1] is -12.9% (inactive); in assay [3] it was 18.5% (inactive); in assay [7] it was 14.5% (inactive); in assay [8] it was 19.1% (inactive). Also, the inhibition of aggregation in assay [2] is 18% (inactive). Also, the nuclei count in assay [2] came out at 96.3%; in assay [3], 106%. Further, in assay [4], the fluorescence slope was -0.601 (inactive). Also, the NADPH fluorescence slope in assay [5] was -6.7e-05 (inactive). Besides, the slope in assay [6] is 0.00361 (inactive).
As for `Cc1nc2cc(C(=O)O)ccc2n1-c1ccc(F)cc1F`, the cell count in assay [1] is 672. Further, the inhibition in assay [1] was -1.5% (inactive); in assay [3], -12.5% (inactive); in assay [7] it was 4.77% (inactive); in assay [8], 27.2% (inactive). Moreover, in assay [2], the inhibition of aggregation is -2.2% (inactive). The nuclei count came out at 99.5% in assay [2] and 116% in assay [3]. Also, the fluorescence slope in assay [4] is -0.527 (inactive). The NADPH fluorescence slope in assay [5] was -4.1e-05 (inactive). Besides, the slope in assay [6] was 0.00687 (inactive).
Turning to `CCOc1ccc(OCCCCN(C)C)cc1`, in assay [1], the cell count was determined as 386. Also, the inhibition in assay [1] is 1.8% (inactive); in assay [3], -111% (inactive); in assay [7], 8.3% (inactive); in assay [8], 27.7% (inactive). The inhibition of aggregation in assay [2] is 5.3% (inactive). For the same compound, the nuclei count in assay [2] amounted to 110%; in assay [3], 104%. In assay [4], the fluorescence slope was -0.299 (inactive). Besides, in assay [5], the NADPH fluorescence slope was -6.7e-06 (inactive). The slope in assay [6] is 0.00564 (inactive).
On to `Cc1cc2c(cc1C)C(=O)NC(C)(C)C2`, for which the cell count in assay [1] amounted to 417. The inhibition is -1.1% (inactive) in assay [1], -20.1% (inactive) in assay [3], -1.09% (inactive) in assay [7] and 0.395% (inactive) in assay [8]. Also, the inhibition of aggregation in assay [2] was -12.1% (inactive). For the same compound, the nuclei count came to 108% in assay [2] and 120% in assay [3]. Further, in assay [4], the fluorescence slope was -0.375 (inactive). The NADPH fluorescence slope in assay [5] is 6.6e-05 (inactive). Further, the slope in assay [6] is 0.01 (inactive).
On to `COCCCNC(=O)C1CCN(C(=O)Nc2ccc(Cl)cc2)CC1`, for which the cell count in assay [1] came to 577. Moreover, the inhibition in assay [1] is 5% (inactive); in assay [3] it was 33.6% (inactive); in assay [7] it was 11.2% (inactive); in assay [8], 34.3% (inactive). The inhibition of aggregation in assay [2] is 18.9% (inactive). Further, the nuclei count in assay [2] was found to be 96.2%; in assay [3], 82.1%. For the same compound, the fluorescence slope in assay [4] was -0.457 (inactive). The NADPH fluorescence slope in assay [5] is 1.1e-05 (inactive). Further, in assay [6], the slope is 0.00588 (inactive).
As to `CCOc1cc(NC(=O)c2ccco2)c(OCC)cc1NC(=O)Cc1cccc(OC)c1`, the cell count in assay [1] came to 592. Further, the inhibition in assay [1] was -14.5% (inactive); in assay [3] it was 22.4% (inactive); in assay [7], -6.51% (inactive); in assay [8], -45.9% (inactive). Moreover, the inhibition of aggregation in assay [2] was -4.3% (inactive). The nuclei count is 107% in assay [2] and 102% in assay [3]. Further, the fluorescence slope in assay [4] was -0.397 (inactive). In assay [5], the NADPH fluorescence slope was -5.1e-05 (inactive). Further, the slope in assay [6] is 0.00431 (inactive).
As for `CC(=O)c1cccc(NS(=O)(=O)c2ccc3c(c2)oc(=O)n3C)c1`, the cell count in assay [1] stood at 299. In addition, the inhibition in assay [1] was -9% (inactive); in assay [3], -52% (inactive); in assay [7], 6.35% (inactive); in assay [8] it was 2.39% (inactive). Further, the inhibition of aggregation in assay [2] was 0.5% (inactive). Further, the nuclei count amounted to 119% in assay [2] and 117% in assay [3]. The fluorescence slope in assay [4] is -0.437 (inactive). Also, in assay [5], the NADPH fluorescence slope is -2.3e-05 (inactive). The slope in assay [6] is 0.00511 (inactive).
As for `O=c1[nH]c(/C(=N\O)c2ccccc2)no1`, the cell count in assay [1] stood at 462. Besides, the inhibition in assay [1] is 2% (inactive); in assay [3], -11.8% (inactive); in assay [7], 7.11% (inactive); in assay [8] it was 24.8% (inactive). The inhibition of aggregation in assay [2] is -5% (inactive). Moreover, the nuclei count in assay [2] amounted to 109%; in assay [3], 111%. In assay [4], the fluorescence slope was -0.421 (inactive). The NADPH fluorescence slope in assay [5] was -0.000106 (inactive). For the same compound, the slope in assay [6] is 0.00496 (inactive).
